According to the supplement of paper PMC8728848:
About 410 targets per protein were measured; listed, in parts, are those with the strongest signals and a random draw of the rest.

Legend:
Experiment in all cases: glycan array binding signal (z-score within array); higher = stronger binding
Conditions in all cases: glycan notation: IUPAC condensed, linker removed
Fuc(a1-2)Gal = target: Fuc(a1-2)Gal
Outline: (§1)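 Negative Z-scores can be read as non-binding. The Z-score is calculated within each array and then averaged across arrays of one protein sequence at different concentrations or buffers and across linkers. Arrays, 3228 in all, were curated from the Consortium for Functional Glycomics database and kept only where the protein sequence was available.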

[1] = target: Fuc(a1-2)Gal(b1-4)Fuc(a1-3)]GlcNAc(b1-2)Man(a1-3)[Fuc(a1-2)Gal(b1-4)[Fuc(a1-3)]GlcNAc(b1-2)Man(a1-6)]Man(b1-4)GlcNAc(b1-4)GlcNAc
Outline: as §1

[2] = target: Fuc(a1-2)Gal(b1-4)[Fuc(a1-3)]GlcNAc
Outline: as §1

[3] = target: Fuc(a1-2)[Gal(a1-3)]Gal(b1-3)GalNAc
Outline: as §1

[4] = target: Fuc(a1-2)[Gal(a1-3)]Gal(b1-3)GlcNAc(b1-2)Man(a1-3)[Fuc(a1-2)[Gal(a1-3)]Gal(b1-3)GlcNAc(b1-2)Man(a1-6)]Man(b1-4)GlcNAc(b1-4)GlcNAc
Outline: as §1

[5] = target: Fuc(a1-2)[Gal(a1-3)]Gal(b1-4)[Fuc(a1-3)]Glc
Outline: as §1

[6] = target: Fuc(a1-2)[GalNAc(a1-3)]Gal(b1-3)GalNAc(b1-3)Gal(a1-4)Gal(b1-4)Glc
Outline: as §1

[7] = target: Fuc(a1-2)[GalNAc(a1-3)]Gal(b1-4)Glc
Outline: as §1

[8] = target: Fuc(a1-2)[GalNAc(b1-3)]Gal
Outline: as §1

[9] = target: Fuc(a1-3)[Gal(b1-4)]GlcNAc(b1-2)Man(a1-3)[Fuc(a1-3)[Gal(b1-4)]GlcNAc(b1-2)Man(a1-6)]Man(b1-4)GlcNAc(b1-4)[Fuc(a1-6)]GlcNAc
Outline: as §1

[10] = target: Fuc(a1-3)[GalNAc(b1-4)]GlcNAc
Outline: as §1

[11] = target: Gal(a1-3)Gal(b1-3)GlcNAc(b1-6)GalNAc
Outline: as §1

[12] = target: Gal(a1-3)Gal(b1-4)GlcNAc(b1-2)Man(a1-3)[Gal(a1-3)Gal(b1-4)GlcNAc(b1-2)Man(a1-6)]Man(b1-4)GlcNAc(b1-4)GlcNAc
Outline: as §1

[13] = target: Gal(b1-4)GlcNAc(a1-6)Gal(b1-4)GlcNAc
Outline: as §1

[14] = target: Gal(b1-4)GlcNAc(b1-2)Man(a1-3)[Gal(b1-4)GlcNAc(b1-2)Man(a1-6)]Man(b1-4)GlcNAc(b1-4)GlcNAc
Outline: as §1

[15] = target: Gal(b1-4)GlcNAc(b1-2)[Gal(b1-4)GlcNAc(b1-4)]Man(a1-3)[GlcNAc(b1-4)][Gal(b1-4)GlcNAc(b1-2)[Gal(b1-4)GlcNAc(b1-6)]Man(a1-6)]Man(b1-4)GlcNAc(b1-4)GlcNAc
Outline: as §1

[16] = target: Gal(b1-4)GlcNAc(b1-2)[Gal(b1-4)GlcNAc(b1-6)]Man(a1-6)[Gal(b1-4)GlcNAc(b1-2)Man(a1-3)]Man(b1-4)GlcNAc(b1-4)GlcNAc
Outline: as §1

[17] = target: Gal(b1-4)GlcNAc(b1-3)Gal(b1-4)GlcNAc(b1-2)Man(a1-3)[Gal(b1-4)GlcNAc(b1-3)Gal(b1-4)GlcNAc(b1-2)Man(a1-6)]Man(b1-4)GlcNAc(b1-4)[Fuc(a1-6)]GlcNAc
Outline: as §1

[18] = target: Gal(b1-4)GlcNAc(b1-3)Gal(b1-4)GlcNAc(b1-2)[Gal(b1-4)GlcNAc(b1-3)Gal(b1-4)GlcNAc(b1-6)]Man(a1-6)[Gal(b1-4)GlcNAc(b1-3)Gal(b1-4)GlcNAc(b1-2)Man(a1-3)]Man(b1-4)GlcNAc(b1-4)GlcNAc
Outline: as §1

[19] = target: Gal(b1-4)GlcNAc(b1-3)Gal(b1-4)GlcNAc(b1-3)Gal(b1-4)GlcNAc(b1-3)Gal(b1-4)GlcNAc(b1-2)Man(a1-3)[Gal(b1-4)GlcNAc(b1-3)Gal(b1-4)GlcNAc(b1-3)Gal(b1-4)GlcNAc(b1-3)Gal(b1-4)GlcNAc(b1-2)Man(a1-6)]Man(b1-4)GlcNAc(b1-4)[Fuc(a1-6)]GlcNAc
Outline: as §1

[20] = target: Gal(b1-4)GlcNAc(b1-3)Gal(b1-4)GlcNAc(b1-3)Gal(b1-4)GlcNAc(b1-3)Gal(b1-4)GlcNAc(b1-2)[Gal(b1-4)GlcNAc(b1-3)Gal(b1-4)GlcNAc(b1-3)Gal(b1-4)GlcNAc(b1-3)Gal(b1-4)GlcNAc(b1-6)]Man(a1-6)[Gal(b1-4)GlcNAc(b1-3)Gal(b1-4)GlcNAc(b1-3)Gal(b1-4)GlcNAc(b1-3)Gal(b1-4)GlcNAc(b1-2)Man(a1-3)]Man(b1-4)GlcNAc(b1-4)[Fuc(a1-6)]GlcNAc
Outline: as §1

[21] = target: Gal(b1-4)GlcNAc(b1-3)Gal(b1-4)GlcNAc(b1-3)Gal(b1-4)GlcNAc(b1-3)Gal(b1-4)GlcNAc(b1-3)Gal(b1-4)GlcNAc(b1-3)Gal(b1-4)GlcNAc(b1-2)Man(a1-3)[Gal(b1-4)GlcNAc(b1-3)Gal(b1-4)GlcNAc(b1-3)Gal(b1-4)GlcNAc(b1-3)Gal(b1-4)GlcNAc(b1-3)Gal(b1-4)GlcNAc(b1-3)Gal(b1-4)GlcNAc(b1-2)Man(a1-6)]Man(b1-4)GlcNAc(b1-4)GlcNAc
Outline: as §1

[22] = target: Gal3S(b1-4)[Fuc(a1-3)]GlcNAc6S
Outline: as §1

[23] = target: GalNAc(b1-4)GlcNAc(b1-3)GalNAc(b1-4)GlcNAc
Outline: as §1

GalNAc4S6S(b1-4)GlcNAc = target: GalNAc4S6S(b1-4)GlcNAc
Outline: as §1

GlcA(b1-3)Gal = target: GlcA(b1-3)Gal
Outline: as §1

[24] = target: GlcNAc(b1-2)[GlcNAc(b1-4)]Man(a1-3)[GlcNAc(b1-2)Man(a1-6)]Man(b1-4)GlcNAc(b1-4)GlcNAc
Outline: as §1

GlcNAc(b1-3)Gal(b1-4)Glc = target: GlcNAc(b1-3)Gal(b1-4)Glc
Outline: as §1

[25] = target: GlcNAc(b1-3)Gal(b1-4)GlcNAc(b1-3)Gal(b1-4)GlcNAc(b1-2)Man(a1-3)[GlcNAc(b1-3)Gal(b1-4)GlcNAc(b1-3)Gal(b1-4)GlcNAc(b1-2)Man(a1-6)]Man(b1-4)GlcNAc(b1-4)GlcNAc
Outline: as §1

MurNAc(b1-4)GlcNAc = target: MurNAc(b1-4)GlcNAc
Outline: as §1

Neu5Ac(a2-3)Gal = target: Neu5Ac(a2-3)Gal
Outline: as §1

[26] = target: Neu5Ac(a2-3)Gal(b1-3)GalNAc(b1-4)[Neu5Ac(a2-8)Neu5Ac(a2-3)]Gal(b1-4)Glc
Outline: as §1

[27] = target: Neu5Ac(a2-3)Gal(b1-3)GlcNAc(b1-2)Man
Outline: as §1

[28] = target: Neu5Ac(a2-3)Gal(b1-4)GlcNAc(b1-2)Man(a1-3)[GlcNAc(b1-4)][Neu5Ac(a2-3)Gal(b1-4)GlcNAc(b1-2)Man(a1-6)]Man(b1-4)GlcNAc(b1-4)GlcNAc
Outline: as §1

[29] = target: Neu5Ac(a2-3)Gal(b1-4)GlcNAc(b1-3)Gal(b1-4)GlcNAc
Outline: as §1

[30] = target: Neu5Ac(a2-3)Gal(b1-4)GlcNAc(b1-3)Gal(b1-4)[Fuc(a1-3)]GlcNAc
Outline: as §1

[31] = target: Neu5Ac(a2-3)Gal(b1-4)GlcNAc(b1-6)[Neu5Ac(a2-3)Gal(b1-3)]GalNAc
Outline: as §1

[32] = target: Neu5Ac(a2-3)Gal(b1-4)GlcNAc6S
Outline: as §1

[33] = target: Neu5Ac(a2-3)Gal(b1-4)[Fuc(a1-3)]GlcNAc(b1-6)[Gal(b1-3)]GalNAc
Outline: as §1

[34] = target: Neu5Ac(a2-6)GalNAc(b1-4)GlcNAc
Outline: as §1

[35] = target: Neu5Ac(a2-6)GlcNAc(b1-4)GlcNAc
Outline: as §1

[36] = target: Neu5Ac(a2-8)Neu5Ac(a2-8)Neu5Ac
Outline: as §1

[37] = target: Neu5Gc(a2-3)Gal(b1-4)[Fuc(a1-3)]GlcNAc
Outline: as §1

B1: HA-11100 (Pseudomonas aeruginosa), Q02G51_PSEAB (protein)
chain: QFNPNEIKISQQGKTTLIDQSTQRAIINWKGFDVSADEAVRFNQPGVTSSTLNRVTAGQESVIAGRISAPGQVIIYNSNGVVFSGSAKVDVGSLITTTANISDEHFRQGKLIFDQPGNPDARIVNDGSISVAEKGLAAFVAPSVANNGVINARLGTVAMAAGNAATIDLYG
- glycan array binding signal (z-score) (Fuc(a1-2)Gal): -0.09
- glycan array binding signal (z-score) [1]: 3.58
- glycan array binding signal (z-score) [2]: -0.134
- glycan array binding signal (z-score) [3]: -0.312
- glycan array binding signal (z-score) [4]: 7.81
- glycan array binding signal (z-score) [5]: 0.052
- glycan array binding signal (z-score) [6]: 0.044
- glycan array binding signal (z-score) [7]: -0.174
- glycan array binding signal (z-score) [8]: -0.384
- glycan array binding signal (z-score) [9]: 3.33
- glycan array binding signal (z-score) [10]: -0.403
- glycan array binding signal (z-score) [11]: -0.463
- glycan array binding signal (z-score) [12]: 3.53
- glycan array binding signal (z-score) [13]: -0.29
- glycan array binding signal (z-score) [14]: -0.512
- glycan array binding signal (z-score) [15]: 3.28
- glycan array binding signal (z-score) [16]: 7.59
- glycan array binding signal (z-score) [17]: 10.5
- glycan array binding signal (z-score) [18]: 5.77
- glycan array binding signal (z-score) [19]: 2.99
- glycan array binding signal (z-score) [20]: 3.24
- glycan array binding signal (z-score) [21]: 1.87
- glycan array binding signal (z-score) [22]: -0.451
- glycan array binding signal (z-score) [23]: 0.008
- glycan array binding signal (z-score) (GalNAc4S6S(b1-4)GlcNAc): -0.38
- glycan array binding signal (z-score) (GlcA(b1-3)Gal): -0.243
- glycan array binding signal (z-score) [24]: -0.37
- glycan array binding signal (z-score) (GlcNAc(b1-3)Gal(b1-4)Glc): -0.359
- glycan array binding signal (z-score) [25]: 3.34
- glycan array binding signal (z-score) (MurNAc(b1-4)GlcNAc): 0.053
- glycan array binding signal (z-score) (Neu5Ac(a2-3)Gal): -0.148
- glycan array binding signal (z-score) [26]: -0.214
- glycan array binding signal (z-score) [27]: -0.402
- glycan array binding signal (z-score) [28]: -0.268
- glycan array binding signal (z-score) [29]: -0.347
- glycan array binding signal (z-score) [30]: -0.737
- glycan array binding signal (z-score) [31]: -0.222
- glycan array binding signal (z-score) [32]: -0.016
- glycan array binding signal (z-score) [33]: 4.78
- glycan array binding signal (z-score) [34]: -0.851
- glycan array binding signal (z-score) [35]: -0.421
- glycan array binding signal (z-score) [36]: -0.333
- glycan array binding signal (z-score) [37]: -0.065
